Results reported in PubChem BioAssay AID504942 (Broad Institute, 2011).
Measured potencies and affinities stand elsewhere. Calls of active or inactive are those of the source. How the calls were made is not given here.

Assay: toxicity to human HeLa cells – cell-based, 48 h, plate reader, cherry-picks, cytotoxicity control, dose response (AID 504942)
Conditions: series mostly up to 38 µM; activity change, negative = toxicity: at the top concentration
For `Cc1cc(NC(=O)c2c(F)c(F)c(F)c(F)c2F)no1`, the “activity change, negative = toxicity” value was 8.16% (inactive).
For `COc1ccccc1C(C#N)c1cccc(Cl)n1` (centres undefined), the “activity change, negative = toxicity” value was -6.54% (inactive).
In the case of `Cc1cccc(C(C#N)c2ccc(Cl)nn2)c1` (centres undefined), the “activity change, negative = toxicity” value is reported as -1.38% (inactive).
For `O=S1(=O)CCOC[C@H](c2ccccc2)N1Cc1cccc(Cl)c1`, the “activity change, negative = toxicity” value was -6.54% (inactive).
For `CCOc1ccc(CNC2CCCc3ccccc32)cc1` (centres undefined), the “activity change, negative = toxicity” value was -2.04% (inactive).
In the case of `O=[N+]([O-])c1ccc(-c2cccnc2)cc1`, the “activity change, negative = toxicity” value is reported as 7.75% (inactive).
For `Cc1cc(NC(=O)c2cc([N+](=O)[O-])ccc2Cl)no1`, the “activity change, negative = toxicity” value was 18.1% (inactive).
In the case of `N#CCn1c(C2CCCCC2)nc2ccccc2c1=O`, the “activity change, negative = toxicity” value is reported as 5.78% (inactive).
With `Cc1cc(NC(=O)c2cc([N+](=O)[O-])cc([N+](=O)[O-])c2C)no1` the “activity change, negative = toxicity” value was -2.22% (inactive).
In the case of `CSC1=N/C(=C\C=C\c2cccs2)C(=O)S1`, the “activity change, negative = toxicity” value is reported as 3.28% (inactive).
In the case of `N#Cc1cc(-c2ccccc2)cnc1Cl`, the “activity change, negative = toxicity” value is reported as 10.2% (inactive).
For `COc1ccc(N=C(C)C2=C(O)CSC2=O)cc1`, the “activity change, negative = toxicity” value was 5.08% (inactive).
For `CC(C)CCNC(=O)c1cccc(Cl)c1`, the “activity change, negative = toxicity” value was -0.254% (inactive).
With `Cc1ccc(C(C#N)c2ccc(Cl)nn2)cc1` (centres undefined) the “activity change, negative = toxicity” value was 1.95% (inactive).
In the case of `COC(=O)c1ccc(OC(=O)c2cccs2)cc1`, the “activity change, negative = toxicity” value is reported as -6.4% (inactive).
For `O=C(/C=C/c1cccs1)c1cc(Cl)ccc1O`, the “activity change, negative = toxicity” value was -1.83% (inactive).
For `N#CC(c1ccc(Cl)nn1)c1c(F)cccc1Cl` (centres undefined), the “activity change, negative = toxicity” value was 5.99% (inactive).
For `Cc1ccc(C)c(S(=O)(=O)NC2CCSC2=O)c1` (centres undefined), the “activity change, negative = toxicity” value was 3.01% (inactive).
In the case of `COc1ccc(N2CCN(C(=O)c3ccc(Br)o3)CC2)cc1`, the “activity change, negative = toxicity” value is reported as 7.9% (inactive).
For `Cc1cc(C)nc(N(C#N)Cc2ccccc2)n1`, the “activity change, negative = toxicity” value was 1.81% (inactive).
In the case of `Cc1cccc(NC(=O)Nc2cc(C)on2)c1`, the “activity change, negative = toxicity” value is reported as 7.03% (inactive).
In the case of `CCOC(=O)c1ccc(-c2ccc(CO)o2)cc1`, the “activity change, negative = toxicity” value is reported as -1.41% (inactive).
For `Cn1cccc1C(C#N)c1cccc(F)c1C#N` (centres undefined), the “activity change, negative = toxicity” value was -6.29% (inactive).
For `COc1ccc(C(C#N)c2ccc(Cl)nn2)cc1` (centres undefined), the “activity change, negative = toxicity” value was -3.69% (inactive).
For `CCOC1=CC(=O)OC(c2ccccc2)C1` (centres undefined), the “activity change, negative = toxicity” value was 3.44% (inactive).
With `N#CC(c1ccc(Cl)cc1)c1cccc(Cl)n1` (centres undefined) the “activity change, negative = toxicity” value was 6.54% (inactive).
In the case of `Cn1cccc1C(C#N)c1ccccc1C#N` (centres undefined), the “activity change, negative = toxicity” value is reported as 5.17% (inactive).
In the case of `N#CC(Sc1ccccn1)c1ccc(Cl)cc1` (centres undefined), the “activity change, negative = toxicity” value is reported as 1.92% (inactive).
For `O=C(NC1CCCC1)c1cc(Cl)ccc1[N+](=O)[O-]`, the “activity change, negative = toxicity” value was -0.51% (inactive).
